Reference: PubChem BioAssay AID1159580 (chemical genetic matrix, 2015)
Values joined by “and” are separate entries in the source; they are usually repeats but may differ in a detail not shown here. Identical values can stand only once. The whole screen tested about 5,500 compounds, of which about 2,000 (36%) were called active. About 18% were inconclusive and are not listed. Rule as the data show it: active = normalized growth mostly below about 0.91 (no sharp cut-off); inconclusive = no clear call, values can overlap the other calls; inactive = mostly above about 0.92. The list shows a part of the results.

Test: chemical genetic growth profiling, strain panel (AID 1159580);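 also: tested at 20 µM; growth read once vehicle control cultures reached saturation at 30 °C; 1 = growth at the plate median or of vehicle wells; lower values mean less growth of the strain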
Details: S. cerevisiae deletion strains, growth OD

Measured: normalized growth

COc1cc(OC)c(-c2c(OC)cc(OC)cc2OC)c(OC)c1
inactive: locus YBR021W, strain FUR4, hits give low values 1.05 | locus YBR229C, strain ROT2, hits give low values 1.01 | locus YCL029C, strain bik1, hits give low values 0.997 | locus YDL035C, strain GPR1, hits give low values 1.02 | locus YDL074C, strain BRE1, hits give low values 1.06 | locus YDL101C, strain DUN1, hits give low values 1.03 | locus YDL185W, strain tfp1, hits give low values 1.03 | locus YDL192W, strain arf1, hits give low values 1.04 | locus YDR101C, strain arx1, hits give low values 1.02 | locus YDR162C, strain NBP2, hits give low values 1.04 | locus YDR318W, strain mcm21, hits give low values 1.03 | locus YDR388W, hits give low values 1.01 | locus YDR502C, strain sam2, hits give low values 1.05 | locus YEL061C, strain CIN8, hits give low values 1.01 | locus YER110C, hits give low values 1.02 | locus YER155C, strain BEM2, hits give low values 1.01 | locus YER167W, strain BCK2, hits give low values 1.01 | locus YGL078C, strain dbp3, hits give low values 1.05 | locus YGL086W, strain mad1, hits give low values 1.04 | locus YGL248W, strain PDE1, hits give low values 1.03 | locus YGR078C, strain PAC10, hits give low values 1.06 | locus YGR135W, strain pre9, hits give low values 1.07 | locus YGR252W, strain gcn5, hits give low values 1.05 | locus YHR030C, strain SLT2, hits give low values 0.998 | locus YHR079C, strain IRE1 (second series), hits give low values 1.02 | locus YHR079C, strain IRE1, hits give low values 0.998 | locus YHR094C, strain hxt1, hits give low values 1.03 | locus YHR129C, strain ARP1, hits give low values 1.01 | locus YHR200W, strain rpn10, hits give low values 1.03 | locus YIL066C, strain RNR3, hits give low values 1.02 | locus YIL073C, strain SPO22, hits give low values 1.1 | locus YIL125W, strain kgd1, hits give low values 1.01 | locus YIR030C, strain dcg1, hits give low values 1.02 | locus YJL095W, strain BCK1, hits give low values 1.09 and 0.999 | locus YJL134W, strain LCB3, hits give low values 1.01 | locus YJL168C, strain set2, hits give low values 1.02 | locus YJL187C, strain SWE1 (second series), hits give low values 1.06 | locus YJR066W, strain TOR1, hits give low values 0.953 | locus YJR075W, strain HOC1, hits give low values 1.04 | locus YKL009W, strain mrt4, hits give low values 1.06 | locus YKL068W, hits give low values 0.993 | locus YKL085W, strain MDH1 (second series), hits give low values 1.01 | locus YKL085W, strain MDH1, hits give low values 1.01 | locus YKL190W, strain CNB1, hits give low values 1.02 | locus YKR001C, strain vps1, hits give low values 1.05 | locus YLR039C, strain RIC1, hits give low values 1.07 | locus YLR058C, strain SHM2, hits give low values 1.04 | locus YLR102C, strain apc9, hits give low values 1.01 | locus YLR113W, strain HOG1, hits give low values 1 | locus YLR262C, strain YPT6, hits give low values 1.09 | locus YLR268W, strain sec22, hits give low values 1.02 | locus YLR371W, strain rom2, hits give low values 1.02 | locus YLR418C, strain cdc73, hits give low values 1.13 | locus YML016C, strain PPZ1, hits give low values 1.02 | locus YML032C, strain rad52, hits give low values 1.04 | locus YML124C, strain tub3, hits give low values 1.02 | locus YMR078C, strain ctf18, hits give low values 1.02 | locus YMR223W, strain ubp8, hits give low values 1.04 | locus YMR307W, strain GAS1, hits give low values 1.07 | locus YNL067W, strain RPL9B, hits give low values 1.05 | locus YNL183C, strain NPR1, hits give low values 0.948 | locus YNL233W, strain BNI4, hits give low values 1.07 | locus YNL250W, strain rad50, hits give low values 1.06 | locus YNL271C, strain bni1, hits give low values 1.02 | locus YNL298W, strain CLA4, hits give low values 1.03 | locus YNL307C, strain MCK1, hits give low values 1.03 | locus YNR052C, strain pop2, hits give low values 1.04 | locus YOL006C, strain TOP1, hits give low values 1.15 | locus YOL012C, strain htz1 0.971 | locus YOL147C, strain pex11, hits give low values 1.03 | locus YOR061W, strain CKA2, hits give low values 1.02 | locus YOR069W, strain VPS5, hits give low values 1.01 | locus YOR136W, strain idh2, hits give low values 1.03 | locus YOR144C, strain elg1, hits give low values 1.02 | locus YOR184W, strain ser1, hits give low values 1.04 | locus YOR231W, strain MKK1, hits give low values 0.976 | locus YOR316C, strain cot1, hits give low values 1.03 | locus YPL256C, strain CLN2, hits give low values 0.997 | locus YPR119W, strain clb2, hits give low values 1.01 | locus YPR141C, strain kar3, hits give low values 1.02 | locus YPR163C, strain tif3, hits give low values 1.03 | locus YPR167C, strain met16, hits give low values 1.03 | strain wtn01, hits give low values 1.03
